About 83,000 compounds went through this panel and 20% of them were active in at least one assay; those are over-represented in the sample as a whole.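 Each cell line was grown in a 96-well plate and treated with one concentration of compound for 48 hours. Values below 10 were considered active.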 Active and inactive are the calls of the source.
tested on: SR leukemia; test: NCI-60 one-dose screen, 48 h (100 = growth as untreated, 0 = no growth, -100 = all killed); settings: 10 µM

| SMILES | growth |
| --- | --- |
| Cc1ccc(C(=O)N/C(=C2/OCCN2C)[P+](c2ccccc2)(c2ccccc2)c2ccccc2)cc1 | 79.5% (inactive) |
| CN(C)c1ccc(/C=C/c2nc3ccccc3c(=O)n2CC(=O)Nc2ccc(Cl)cc2)cc1 | 81.2% (inactive) |
| Cc1ccc(CNC(=O)Cc2ccc3c(c2)CN(C2CCC(=O)NC2=O)C3=O)cc1 (stereo unspecified) | 38.7% (inactive) |
| Cc1ccn2c(C(=O)c3ccccc3)cc(-c3cc(-c4ccc(N(C)C)cc4)c(C#N)c(N)n3)c2c1 | 75.9% (inactive) |
| CCOP(=O)(OCC)O[C@H]1CCC(=O)[C@@H]2[C@H]1[C@H]1C[C@@H]3[C@@]4(C)CCCC(C)(C(=O)OC)[C@@H]4CC[C@@]23C=C1C(C)C (stereo partly specified) | 37.5% (inactive) |
| C#CCNC(=O)CCC(=O)OC[C@]12CC[C@@H](C(=C)C)[C@@H]1C1CC[C@@H]3[C@@]4(C)CCCNC(C)(C)[C@@H]4CC[C@@]3(C)[C@]1(C)CC2 (stereo partly specified) | -7.1% (active) |
| C/C(=N\N=C\c1ccc(N(C)C)cc1)c1ccc2c(c1)Nc1ccccc1S2 | 50% (inactive) |
| O=C(Nc1ccc(Cl)c([N+](=O)[O-])c1)Nc1ccc(Cl)c([N+](=O)[O-])c1 | 12.4% (inactive) |
| COc1ccc(CN2[C@H](C(=O)NCc3ccc(C(=O)NO)cc3)Cc3c([nH]c4ccccc34)[C@H]2C2CC2)cc1 | 25.5% (inactive) |
| O=C(NO)c1ccc(CNC(=O)[C@H]2Cc3c([nH]c4ccccc34)[C@H](c3ccc(Cl)cc3)N2)cc1 | 17.2% (inactive) |
| O=C(Cn1nc(-c2ccccc2)ccc1=O)NN1C(=O)c2ccccc2C1=O | 91.4% (inactive) |

From PubChem BioAssay (NCI)
